# Compound activity: PubChem BioAssay, National Center for Advancing Translational Sciences (NCATS)
# FUS yeast rescue: rescues growth of FUS-expressing yeast; S. cerevisiae FUS-expressing, growth rescue, OD600, 24 h; Potency, µM (doses to about 76.6 µM), actives largely listed as activators; 0.24% of 390,000 active;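 further: plate controls were DMSO vehicle for no effect and reference control for full effect; nearly all actives have a fitted effect of over 55% in size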
#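 Yeast expressing FUS under galactose induction, OD 0.005 in 2% galactose medium; compounds in a dilution series, 24 h at 30C. Growth rescue by absorbance at 600 nm; CP55940 positive control, DMSO negative.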
# MmCpn inh: M. maripaludis TRiC chaperonin inhibition; purified Mm-Cpn ATPase, ADP Transcreener TR-FRET; Potency, µM (highest dose often 76.9 µM), for inactives: at the highest dose activity, negative = inhibition, actives largely listed as inhibitors; 0.031% of 330,000 active; AID 504842; further: on the % scale 0 is the no-effect control and ±100 the full control effect; nearly all actives have a fitted effect of over 80% in size
#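 Purified archaeal chaperonin (25 nM final) was preincubated with compound for 10 min at 37°C, then ATP (10 uM final) was added for 30 min at 37°C in Tris pH 7.4/KCl/MgCl2/DTT buffer. ADP was quantified by HTRF Transcreener TR-FRET.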
# aSyn rescue: inhibitors of alpha-synuclein toxicity in yeast | Yeast expressing alpha-synuclein, growth rescue, BacTiter-Glo, 24 h | Potency, µM (series often up to 46.1 µM), without a hit: at the highest dose growth rescue (activation), most hits filed as activators | 0.14% of 370,000 active | AID 652106; further: % of control where 0% means no effect; nearly all actives have a fitted effect of over 65% in size
#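 Screening used galactose-induced yeast with toxic alpha-synuclein levels, exposed to compound for 24 hr at 30 deg C. Cell growth, read with BacTiter-Glo luminescence, gave the measured signal.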
# Abeta yeast res: A-beta toxicity reversal in yeast; yeast expressing A-beta42, growth rescue, OD600, 48 h; response scale: 0% DMSO, 100% iron-clioquinol control; Potency, µM (highest dose often 46.1 µM), hits mostly activators; 0.063% of 410,000 active; further: nearly all actives have a fitted effect of over 55% in size
#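 Yeast A-beta toxicity model in growth medium with pinned compounds, 48 h at 30 C; growth read as absorbance at 600 nm. Normalized to FeCl3/clioquinol equimolar mix (positive) and DMSO (negative).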
# TDP43 rescue: TDP-43 toxicity inhibition in yeast. TDP-43 expressing yeast growth rescue, BacTiter-Glo, 24 h. Potency, µM (highest dose often 46.1 µM), for the others: at the highest dose growth rescue (activation), usual class: activators. 1.8% of 410,000 active. AID 652104; further: % of control where 0% means no effect; nearly all actives have a fitted effect of over 50% in size
#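 Growth rescue of TDP-43-toxic yeast measured as ATP luminescence (BacTiter-Glo). Cells grown to mid-log in raffinose, induced in galactose at OD600=0.02, exposed to compound 24 hr at 30 deg C.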
# ClpP mod: qHTS Assay for Activators of ClpP; ATP-dependent Clp protease proteolytic subunit (Bacillus subtilis (strain 168)), P80244; purified B. subtilis ClpP, FRET peptide cleavage, 20 min; Potency, µM (doses to about 57.5 µM), inactives show top-dose activity change, negative = active; 1.9% of 340,000 active; AID 651965, 2013; active means well fitted falling curve with a large enough effect; inconclusive means small, poorly fitted or top-dose-only effect; inactive means no such curve, though single readings can be large or run the other way; further: the source files actives as falling curves though it sought activators and does not explain the sign; nearly all actives have a fitted effect of over 65% in size
# Target sequence (P80244 whole entry, looked up): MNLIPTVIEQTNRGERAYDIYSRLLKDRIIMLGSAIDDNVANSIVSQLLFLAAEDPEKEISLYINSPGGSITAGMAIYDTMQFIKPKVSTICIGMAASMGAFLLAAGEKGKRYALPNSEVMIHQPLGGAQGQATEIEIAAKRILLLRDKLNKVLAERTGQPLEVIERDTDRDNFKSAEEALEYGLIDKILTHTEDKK
#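 Purified B. subtilis ClpP, 10 microg/mL final in Tris/HCl pH8 with KCl, BSA, glycerol and Tween-20, cleaved an Abz/nitrotyrosine-quenched decapeptide. Fluorescence (ex 320, em 430) was read at 0 and 20 min at room temperature. Delta was normalized to 5.8 microM ADEP and DMSO/no-enzyme controls.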
# Starred values were filed as active, the others as inactive; i = inactive; ? = inconclusive; . = no result given; [ ] = remark or other dose. A selection: hits, their analogues and other compounds. The true share with any hit is near 3.6%. Unless noted, the call rests on the fitted dose curve; in most records, active means well fitted curve in the direction sought with a large enough effect; inconclusive means small, poorly fitted or top-dose-only effect, or another doubt; inactive means no such curve, though single readings can be large; an effect the other way counts as inactive or inconclusive. Potency means the concentration at half of the fitted maximal effect.
SMILES,FUS yeast rescue,MmCpn inh,aSyn rescue,Abeta yeast res,TDP43 rescue,ClpP mod
Clc1cccc(N2CCN(c3ncnc4c3nc3n4CCCC3)CC2)c1,i,.,.,i,16µM*,-17%
COc1cc2ccccc2cc1C(=O)N1CCN(c2nc3c(F)cc(F)cc3s2)CC1,?,.,.,i,16µM*,-12%
COc1ccc(CCNC(=O)c2ccc3c(c2)c(C)c(C)n3Cc2ccc(F)cc2)c(OC)c1OC,?,.,.,i,1%,25µM*
O=C(c1ccc(N2C(=O)c3ccccc3C2=O)cc1)N1CCN(S(=O)(=O)c2ccccc2F)CC1,28µM*,.,3%,i,?,3%
C=CCNc1nc(-c2ccc3c(c2)OCCO3)cs1,i,.,0%,i,23%,-2%
C=CCn1c(C)cc(C(=O)CSc2nc3ccccc3[nH]2)c1C,i,-2%,19%,i,16%,1%
O=c1c2cc3cc(Cl)ccc3nc2ncn1N1CCCCC1,i,.,.,.,.,.
NC(=O)[C@@H]1CCCN1Cc1c(C(=O)N2CCN(C3CCCCC3)CC2)nc2ccccn12,i,0%,5%,i,7%,18µM*
CC(=O)N1c2ccccc2CC1C(=O)NCc1cccc(Cl)c1 (stereo not drawn),i,.,.,i,22%,0%
CN(C(=O)COC(=O)c1ccccc1NC(=O)c1ccco1)C1CCS(=O)(=O)C1 (stereo not drawn),i,-1%,3%,i,8%,.
COc1ccc(OC)c(CNC(=O)c2c(C)oc3ncn(CC(C)C)c(=O)c23)c1,i,.,.,i,?,1%
Cc1nn2c(-c3ccccc3)ccnc2c1Br,i,-1%,4%,i,20µM*,1%
COc1ccc2oc(C(=O)OC(C)C(=O)N(C)c3ccccc3)c(C)c2c1 (stereo not drawn),i,-2%,3%,i,?,22µM*
CCc1ccc2[nH]c(=O)c(CN(Cc3ccccc3OC)Cc3nnnn3Cc3ccco3)cc2c1,i,-18%,22%,i,-11%,-19%
COc1ccc(S(=O)(=O)N2CCN(C(=S)Nc3ccc(S(N)(=O)=O)cc3)CC2)cc1,.,-2%,-5%,i,9%,18µM*
COc1ccc(-c2cc(C(C)=O)c(C)n2CCC(=O)Nc2ccc(C(F)(F)F)cc2)cc1,i,.,.,i,16%,2%
COc1ccc(-c2cc3cc4c(cc3cn2)OCO4)cc1,i,0%,-3%,i,7%,14µM*
COc1cc(C(O)c2nc(-c3cccc(F)c3)cs2)ccc1F (stereo not drawn),i,.,?,i,16µM*,-6%
Cc1ccc(C(=O)NNC(=S)NC(=O)c2ccccc2)cc1,i,.,-32%,i,?,-7%
Cc1cc(C)c(Cn2c(=O)n(CCC(=O)NCCc3ccccc3)c(=O)c3ccccc32)c(C)c1,i,.,.,i,26%,-6%
c1ccc2c(c1)c1c(c3ccccc32)CN2CCCC2C1 (stereo not drawn),.,.,1%,i,-39%,20µM*
COC(=O)c1ccc(Sc2ccc(Cl)cc2)c(N)c1,i,-3%,-1%,i,2%,25µM*
O=C1C(=O)C(c2ccc(O)cc2O)Oc2cc(O)cc(O)c21 (stereo not drawn),.,.,1%,.,.,-2%
Cc1ccnc2ccc([N+](=O)[O-])cc12,.,.,.,.,.,-10%
COc1cccc(/C=C(/C(=O)OCC(N)=O)c2ccccc2)c1,i,1%,-1%,i,-9%,.
SMILES,FUS yeast rescue,MmCpn inh,aSyn rescue,Abeta yeast res,TDP43 rescue,ClpP mod
CCCc1ccc(OCc2ccc(C(=O)Nc3ccccc3C(=O)OC)o2)cc1,i,.,.,i,14%,4%
Cc1cc(=O)oc2cc(OCC3CC(c4ccc(Cl)cc4)=NO3)ccc12 (stereo not drawn),?,-10%,-1%,i,-14%,28µM*
CCN(CC(=O)N1CCOCC1)S(=O)(=O)c1cc(Cl)ccc1Cl,.,1%,-10%,i,-8%,32µM*
COc1cccc(Cc2nc3ccccc3nc2SCC(=O)Nc2ccccc2F)c1,i,.,.,i,23%,-10%
COc1ccccc1CN1C(=O)CN(C2CCCCCC2)C(=O)C1c1ccc(C)cc1 (stereo not drawn),i,.,.,i,-16%,1%
OC(c1ccccc1)c1nc(/C=C/c2ccccc2)cs1 (stereo not drawn),i,.,25%,i,14µM*,-4%
COc1ccc(-c2cc(C(F)F)n3ncc(C(=O)N4CCN(C)CC4)c3n2)cc1,i,-5%,-3%,i,-13%,25µM*
CCOC(=O)c1sc(Nc2ccccc2)nc1C,i,-6%,4%,i,?,-12%
Brc1ccc(-c2ccc(/C=N/Nc3nc(N4CCOCC4)nc(N4CCOCC4)n3)o2)cc1,i,-1%,-1%,i,-26%[1.82 µM],.
CCN(CC)C(=O)C1CCCc2c1[nH]c1ccc(Cl)cc21 (stereo not drawn),i,-2%,-7%,i,14µM*,1%
C=CCN1C(=O)[C@@H](CC(=O)N2CCCCC2)[C@]2(C(=O)OCC)CCCCC/C=C/12,i,.,.,.,.,.
COc1ccc(-c2nc(CSCC(=O)NC3CCCc4ccccc43)c(C)o2)cc1OC (stereo not drawn),?,-5%,10%,i,?,28µM*
CN=c1sc2c(n1C)C(=O)c1ccccc1C2=O,.,.,3%,i,11µM*,2%
Cc1ccc(-n2nc(C(=O)N(C)c3ccc(C)c(C)c3)c3c4ccccc4n(C)c3c2=O)cc1,i,.,.,i,2%,-3%
c1ccc(-c2n[nH]c(-c3ccccn3)n2)nc1,i,1%,-1%,i,-20%,25µM*
O=C(Oc1ccc2ccc(O)cc2c1)C1CCCCC1,i,-3%,-4%,i,22µM*,.
O=C(/C=C/c1ccc(F)cc1)c1ccccc1Br,.,-2%,?,i,16µM*,-3%
CCOc1ccc(CNC(=O)Cn2nc(C)c3nn(-c4ccc(Cl)cc4)c(C)c3c2=O)cc1OC,i,.,.,i,18%,0%
Cc1[nH]c2ccccc2c1C(=O)CNc1ccc(Br)cc1,.,.,-11%,.,.,0%
COc1ccc(-c2cc(OC(=O)c3ccc(F)cc3)c3c(C)oc(C)c3c(=O)c2)cc1OC,?,.,.,i,-18%,0%
CC(=O)Nc1cc([N+](=O)[O-])cc(NC(C)=O)c1NC(C)=O,.,.,-13%,.,.,1%
